Assay results taken from ChEMBL document CHEMBL1157539, “Thousands of chemical starting points for antimalarial lead identification” (Nature, 2010).

Tested on: HepG2
Experiment: GSK_TCMDC: Percent inhibition of human HepG2 cell line. Test compounds present at 10uM.
Format: functional

Row | SMILES | Inhibition
1 | O=C(O)C(F)(F)F.O=C1CCCN1CCCNCc1cccc(-c2cccc(-c3nc4cc(C(F)(F)F)ccc4[nH]3)c2)c1 | 28%
2 | O=C(Nc1ccc(Cl)cc1F)NC1CCN(CCCCCNC(=O)C2CC2c2ccc(Cl)c(Cl)c2)CC1 (stereo not given) | 46%
3 | NC1=NC(c2ccccc2)(c2ccccc2)C(=O)N1Cc1ccc(-c2ccncc2)cc1.O=CO | 20%
4 | COc1ccccc1C1CCN(C2CCC(NC(=O)c3cc4ccccc4[nH]3)CC2)CC1 (stereo not given) | 49%
5 | CCc1c[nH]c2c(N3CCCS3(=O)=O)cc(C(=O)N[C@@H](Cc3ccccc3)[C@H](O)CNC(C)(C)c3cccc(C(F)(F)F)c3)cc12.O=CO | 20%
6 | CCNc1cc(C(=O)N[C@@H](Cc2ccccc2)[C@H](O)CNC(CC)c2cccc(Cl)c2)cc(N2CCCC2=O)c1.Cl (stereo not given in full) | 12%
7 | Cc1[nH]c2ccc(NS(C)(=O)=O)cc2c1C1CCN(CCC2CCN(C(=O)/C=C/c3ccc(Cl)c(Cl)c3)CC2)CC1 | 23%
8 | c1ccc2[nH]c(-c3ccc(-c4ccc(CN5CCCCC5)cc4)s3)nc2c1 | 41%
9 | CCOC(=O)c1c(CN2CCCC2)n(-c2ccccc2)c2cc(Br)c(O)cc12 | 0%
10 | N=C(N)Nc1nc(-c2cccc(NC(=O)NCc3cccc4ccccc34)c2)cs1 | 14%
11 | COc1ccc(C2N=C(N)N=C(N)N2OCc2ccccc2)cc1OC.Cl (stereo not given) | 1%
12 | c1cncc(Oc2ccc(Nc3ccnc4cc(-c5cccc(CN6CCOCC6)c5)ccc34)cc2)c1 | 14%
13 | Cc1nc(O)c2c(ccc3ccc(CNc4ccc(C(=O)N[C@@H](CCC(=O)O)C(=O)O)c(F)c4)cc32)n1 | 41%
14 | CCCN(CCC)C(=O)c1cc(C(=O)N[C@@H](Cc2ccccc2)[C@H](O)CNCc2cccc(C(F)(F)F)c2)cc(N2CCCCS2(=O)=O)c1 | 0%
15 | Br.CCCC1N=C(N)N=C(N)N1c1ccc(C)c(C)c1 (stereo not given) | 7%
16 | Cc1cc(NC2CCCC2)nc(Nc2ccc(F)cc2)n1 | 22%
17 | Cc1ccc(NC(=O)c2cc(S(=O)(=O)NC(C)(C)C)ccc2C)nc1 | 0%
18 | O=C(Nc1ccc(Oc2ccccc2)cc1)N1CCC(CCN2CCC(c3c[nH]c4ccccc34)CC2)CC1 | 42%
19 | CC(C)c1cc(Oc2c(I)cc(CCNCc3ccccc3)cc2I)ccc1O.Cl | 42%
20 | CC(=O)Nc1ccc(OCCN(CC(C)C)c2ccc(C(F)(F)F)c(C#N)c2)c(Cl)c1 | 13%

Row | SMILES | Inhibition
21 | COc1cccc(-c2nn(C)c3sc(C(=O)NCCN4CCN(c5ccccc5F)CC4)cc23)c1 | 9%
22 | O=C(NCC1CCN(CCN2CCC(c3cn(CCO)c4ccccc34)CC2)CC1)c1ccc(-c2ccc(C(F)(F)F)cc2)cc1 | 100%
23 | COc1ccc(-c2cccc(NC(=O)c3ccc(Cl)cc3)c2)cc1CN1CCCC1.O=C(O)C(F)(F)F | 55%
24 | CCn1c(C=Cc2cc(Br)ccc2O)nc2ccccc2c1=O | 6%
25 | CCN1C(=O)N(CCC(C)C)C2(CCN(Cc3ccc(OC)cc3O)CC2)C1=O | 13%
26 | Cc1cnc(C(=O)Nc2cccc(-c3ccc(-c4nc5cc(C(F)(F)F)ccc5[nH]4)s3)c2)cn1 | 35%
27 | CCCC[C@H](NC(=O)OC(C)(C)C)C(=O)Nc1ccc(Cc2ccc(NC(=O)[C@H](CCCC)NC(=O)OC(C)(C)C)cc2)cc1 | 5%
28 | COc1ccc(NC(=O)[C@H](Cc2ccccc2)Nc2cc(C)nc(NCCOc3ccccc3)n2)cc1.O=C(O)C(F)(F)F | 11%
29 | O=C(C=Cc1ccccc1)Nc1ccc(C#CC=Cc2ccc(NC(=O)C=Cc3ccccc3)cc2)cc1 | 26%
30 | O=C(Nc1ccc2c(ccn2C2CCCN(Cc3cc(F)cc(F)c3F)CC2)c1)c1ccco1 (stereo not given) | 7%
31 | CN1CCN(Cc2nc(-c3ccc4c(Nc5ccc(Oc6ccccc6)cc5)ccnc4c3)cs2)CC1 | 15%
32 | CC1CCN(Cc2c(O)ccc3c(O)c(-c4nc5ccccc5s4)c(=N)oc23)CC1 | 2%
33 | Cc1cc(N2CCCC2)nc(Nc2ccc(NC(=O)c3ccc4c(c3)OCO4)cc2)n1 | 26%
34 | COc1ccccc1CN1CCC(NC(=O)c2ccc(-c3cccc(Cl)c3)s2)CC1.O=C(O)C(F)(F)F | 49%
35 | CN(C)CCCn1c(C(=O)OC(c2ccccc2)c2ccccc2)cc2cc(OCc3ccccc3)ccc21 | 12%
36 | CC(C)C[C@H](NC(=O)[C@H](Cc1ccccc1)NC(=O)CCN1C(=O)COc2ccc(C(=O)O)cc21)C(=O)NC(CC1CCCCC1)C(O)CC(=O)NCCCn1ccnc1.Cl.O (stereo not given in full) | 0%
37 | COc1cc(C(=O)NCc2nn(CCN3CCC(N4CCCC4)CC3)cc2-c2ccc(Cl)c(Cl)c2)cc(OC)c1OC | 16%
38 | CCOc1cc(CC)ccc1C1CCN(CCCCNC(=O)c2ccc(NC(=O)c3ccc(Cl)cc3)cc2)CC1.Cl | 11%
39 | CCCCN(C)CC#Cc1ccc(-c2ccc3[nH]c(C)c(Br)c(=O)c3c2)cn1 | 3%
40 | Cc1ccc2c(c1)NCC21CCN(C[C@@H](O)C2CCN(c3cc(C#N)ccn3)CC2)CC1C (stereo not given in full) | 28%
